Measurements from ChEMBL document CHEMBL1961873, “Compounds: GSK PKIS; Assays: Nanosyn kinase panel” (2012).

Columns and labels:
[1] = biological target: Leukocyte tyrosine kinase receptor (Homo sapiens) (UniProt P29376); conditions: at 1 µM;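 further: each value is the mean inhibition of LTK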
[2] = biological target: Tyrosine-protein kinase Lyn (Homo sapiens) (UniProt P07948); conditions: at 0.1 µM
[3] = biological target: Tyrosine-protein kinase Lyn (Homo sapiens) (UniProt P07948); conditions: at 1 µM
[4] = biological target: Tyrosine-protein kinase Lyn (Homo sapiens) (UniProt P07948); conditions: at 0.1 µM; remark: listed apart in the source
[5] = biological target: Tyrosine-protein kinase Lyn (Homo sapiens) (UniProt P07948); conditions: at 1 µM; remark: listed apart in the source
[6] = biological target: T1, Tyrosine-protein kinase Mer (Homo sapiens) (UniProt Q12866); conditions: at 0.1 µM
T1 sequence (whole entry): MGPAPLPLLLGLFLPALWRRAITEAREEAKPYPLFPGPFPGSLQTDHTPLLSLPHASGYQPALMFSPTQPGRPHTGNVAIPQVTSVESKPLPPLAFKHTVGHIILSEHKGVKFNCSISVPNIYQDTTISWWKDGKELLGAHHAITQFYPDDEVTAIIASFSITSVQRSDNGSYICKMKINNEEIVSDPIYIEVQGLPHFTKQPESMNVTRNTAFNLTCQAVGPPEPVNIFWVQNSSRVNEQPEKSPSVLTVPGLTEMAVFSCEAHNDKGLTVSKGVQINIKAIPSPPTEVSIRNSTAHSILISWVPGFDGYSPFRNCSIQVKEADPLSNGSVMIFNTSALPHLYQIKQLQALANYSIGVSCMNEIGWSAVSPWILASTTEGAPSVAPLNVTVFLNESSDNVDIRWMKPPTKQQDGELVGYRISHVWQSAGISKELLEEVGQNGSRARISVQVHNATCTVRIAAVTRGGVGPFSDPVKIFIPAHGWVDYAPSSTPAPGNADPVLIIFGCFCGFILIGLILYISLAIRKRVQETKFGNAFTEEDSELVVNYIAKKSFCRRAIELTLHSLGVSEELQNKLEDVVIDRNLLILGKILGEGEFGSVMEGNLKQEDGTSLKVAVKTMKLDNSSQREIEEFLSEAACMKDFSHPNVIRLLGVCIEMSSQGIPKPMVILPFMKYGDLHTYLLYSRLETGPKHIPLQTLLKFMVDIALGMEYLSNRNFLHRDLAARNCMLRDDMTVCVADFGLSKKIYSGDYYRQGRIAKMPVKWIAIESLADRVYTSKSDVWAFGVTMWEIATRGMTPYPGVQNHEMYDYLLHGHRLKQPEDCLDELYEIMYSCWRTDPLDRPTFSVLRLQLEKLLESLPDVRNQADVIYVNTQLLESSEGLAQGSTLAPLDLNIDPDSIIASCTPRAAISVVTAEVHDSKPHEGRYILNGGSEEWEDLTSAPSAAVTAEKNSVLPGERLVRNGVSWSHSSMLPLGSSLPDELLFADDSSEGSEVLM

[7] = biological target: T1, Tyrosine-protein kinase Mer (Homo sapiens); conditions: at 1 µM
[8] = biological target: Hepatocyte growth factor receptor (Homo sapiens) (UniProt P08581); conditions: at 0.1 µM
[9] = biological target: Hepatocyte growth factor receptor (Homo sapiens) (UniProt P08581); conditions: at 1 µM
[10] = biological target: T2, Muscle, skeletal receptor tyrosine-protein kinase (Homo sapiens) (UniProt O15146); conditions: at 0.1 µM;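 further: values are mean inhibition of MuSK from the GSK PKIS kinase screening panel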
T2 sequence (whole entry): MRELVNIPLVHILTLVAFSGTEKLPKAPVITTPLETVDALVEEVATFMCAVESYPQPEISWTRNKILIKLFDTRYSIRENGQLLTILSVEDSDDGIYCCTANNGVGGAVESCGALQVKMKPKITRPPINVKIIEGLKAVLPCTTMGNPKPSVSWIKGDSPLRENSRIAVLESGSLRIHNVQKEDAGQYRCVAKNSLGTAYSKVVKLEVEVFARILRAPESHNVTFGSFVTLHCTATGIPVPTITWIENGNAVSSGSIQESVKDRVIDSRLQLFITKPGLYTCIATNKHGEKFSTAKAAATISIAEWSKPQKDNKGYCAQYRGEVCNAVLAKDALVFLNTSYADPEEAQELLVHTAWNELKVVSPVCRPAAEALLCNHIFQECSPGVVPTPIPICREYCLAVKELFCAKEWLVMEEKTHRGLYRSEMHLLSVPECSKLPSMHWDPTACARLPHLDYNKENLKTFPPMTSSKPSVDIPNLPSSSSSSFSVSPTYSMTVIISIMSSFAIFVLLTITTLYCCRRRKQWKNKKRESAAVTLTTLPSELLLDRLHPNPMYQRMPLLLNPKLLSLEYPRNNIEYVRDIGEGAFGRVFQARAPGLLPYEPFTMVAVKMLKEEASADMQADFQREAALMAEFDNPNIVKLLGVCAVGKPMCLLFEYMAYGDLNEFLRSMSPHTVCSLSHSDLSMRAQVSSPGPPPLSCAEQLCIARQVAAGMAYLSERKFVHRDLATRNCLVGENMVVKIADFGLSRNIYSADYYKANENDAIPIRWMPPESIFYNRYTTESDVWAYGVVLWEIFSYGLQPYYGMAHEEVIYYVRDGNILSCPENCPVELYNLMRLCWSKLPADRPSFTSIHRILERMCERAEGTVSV

Chain of Tyrosine-protein kinase Lyn (Homo sapiens) (P07948 2-512 limits assumed): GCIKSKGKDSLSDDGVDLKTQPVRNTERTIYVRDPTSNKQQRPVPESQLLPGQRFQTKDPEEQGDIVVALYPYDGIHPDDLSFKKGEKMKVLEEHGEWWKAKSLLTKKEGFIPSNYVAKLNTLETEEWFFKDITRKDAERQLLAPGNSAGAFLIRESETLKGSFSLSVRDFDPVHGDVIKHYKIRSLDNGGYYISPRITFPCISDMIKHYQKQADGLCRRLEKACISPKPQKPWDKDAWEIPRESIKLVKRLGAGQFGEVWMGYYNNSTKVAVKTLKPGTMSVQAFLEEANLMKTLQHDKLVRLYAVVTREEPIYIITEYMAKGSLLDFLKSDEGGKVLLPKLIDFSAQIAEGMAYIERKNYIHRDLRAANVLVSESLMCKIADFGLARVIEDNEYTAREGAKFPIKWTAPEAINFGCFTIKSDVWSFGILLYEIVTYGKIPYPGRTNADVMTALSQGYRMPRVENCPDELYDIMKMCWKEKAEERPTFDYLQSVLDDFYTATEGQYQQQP
Chain of Leukocyte tyrosine kinase receptor (Homo sapiens) (P29376 whole entry): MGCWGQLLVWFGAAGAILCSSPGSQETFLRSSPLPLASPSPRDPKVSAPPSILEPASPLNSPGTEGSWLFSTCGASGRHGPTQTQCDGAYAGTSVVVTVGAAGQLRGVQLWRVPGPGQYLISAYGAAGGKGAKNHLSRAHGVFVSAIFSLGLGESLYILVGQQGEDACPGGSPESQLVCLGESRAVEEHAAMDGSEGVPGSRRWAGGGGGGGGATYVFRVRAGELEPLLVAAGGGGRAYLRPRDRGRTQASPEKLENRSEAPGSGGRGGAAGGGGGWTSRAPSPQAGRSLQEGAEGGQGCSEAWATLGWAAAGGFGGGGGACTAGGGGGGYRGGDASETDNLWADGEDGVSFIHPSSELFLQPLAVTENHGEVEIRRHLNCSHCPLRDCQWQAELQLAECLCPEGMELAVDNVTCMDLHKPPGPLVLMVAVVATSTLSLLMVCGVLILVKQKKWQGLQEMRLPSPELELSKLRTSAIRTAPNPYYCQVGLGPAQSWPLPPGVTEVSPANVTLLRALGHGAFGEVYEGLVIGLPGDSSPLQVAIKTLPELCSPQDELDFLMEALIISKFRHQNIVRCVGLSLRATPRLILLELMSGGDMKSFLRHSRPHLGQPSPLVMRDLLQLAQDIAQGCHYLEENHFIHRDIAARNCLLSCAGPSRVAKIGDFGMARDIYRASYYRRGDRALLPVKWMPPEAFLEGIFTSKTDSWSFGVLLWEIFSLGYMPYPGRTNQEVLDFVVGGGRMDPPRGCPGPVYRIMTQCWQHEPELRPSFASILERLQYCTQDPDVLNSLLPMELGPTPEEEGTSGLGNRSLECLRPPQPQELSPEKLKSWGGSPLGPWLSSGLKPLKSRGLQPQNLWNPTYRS
Chain of Hepatocyte growth factor receptor (Homo sapiens) (P08581 whole entry): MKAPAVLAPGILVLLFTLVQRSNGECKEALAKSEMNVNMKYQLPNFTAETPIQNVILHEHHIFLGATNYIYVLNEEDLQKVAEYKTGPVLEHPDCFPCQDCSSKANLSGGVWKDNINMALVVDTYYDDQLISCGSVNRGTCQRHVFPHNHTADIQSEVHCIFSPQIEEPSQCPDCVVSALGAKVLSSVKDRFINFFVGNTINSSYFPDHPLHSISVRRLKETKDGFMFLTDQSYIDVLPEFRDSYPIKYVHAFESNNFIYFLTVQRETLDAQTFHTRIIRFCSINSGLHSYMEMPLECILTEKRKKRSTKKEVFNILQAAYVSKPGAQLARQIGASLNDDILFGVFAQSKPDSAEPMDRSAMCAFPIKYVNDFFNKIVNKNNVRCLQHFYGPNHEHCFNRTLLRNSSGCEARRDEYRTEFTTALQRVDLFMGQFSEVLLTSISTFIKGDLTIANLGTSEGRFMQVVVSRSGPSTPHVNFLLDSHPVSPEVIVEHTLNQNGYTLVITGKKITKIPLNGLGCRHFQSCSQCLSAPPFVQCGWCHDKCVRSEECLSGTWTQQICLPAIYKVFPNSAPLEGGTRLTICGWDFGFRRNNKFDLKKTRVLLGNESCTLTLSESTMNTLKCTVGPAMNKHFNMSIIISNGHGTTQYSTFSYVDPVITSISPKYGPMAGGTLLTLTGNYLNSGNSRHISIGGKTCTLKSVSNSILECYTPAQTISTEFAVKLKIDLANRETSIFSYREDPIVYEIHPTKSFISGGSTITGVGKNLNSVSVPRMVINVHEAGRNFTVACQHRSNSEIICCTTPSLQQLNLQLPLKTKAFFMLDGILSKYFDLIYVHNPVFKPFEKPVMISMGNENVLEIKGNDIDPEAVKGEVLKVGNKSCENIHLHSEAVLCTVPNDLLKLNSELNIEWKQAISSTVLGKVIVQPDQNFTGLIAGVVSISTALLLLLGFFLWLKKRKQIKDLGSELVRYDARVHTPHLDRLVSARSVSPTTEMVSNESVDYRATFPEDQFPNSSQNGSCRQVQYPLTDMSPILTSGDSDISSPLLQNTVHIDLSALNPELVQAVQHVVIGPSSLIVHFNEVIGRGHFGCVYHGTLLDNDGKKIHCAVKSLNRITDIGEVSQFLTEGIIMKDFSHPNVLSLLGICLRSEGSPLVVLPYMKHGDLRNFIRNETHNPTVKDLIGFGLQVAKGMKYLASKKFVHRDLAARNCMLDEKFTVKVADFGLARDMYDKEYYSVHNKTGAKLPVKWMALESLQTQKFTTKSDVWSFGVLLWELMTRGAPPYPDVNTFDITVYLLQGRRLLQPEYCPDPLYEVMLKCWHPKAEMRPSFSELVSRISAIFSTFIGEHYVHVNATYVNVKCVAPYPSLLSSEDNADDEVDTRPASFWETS

SMILES	inhibition [1]	inhibition [2]	inhibition [3]	inhibition [4]	inhibition [5]	inhibition [6]	inhibition [7]	inhibition [8]	inhibition [9]	inhibition [10]
CS(=O)(=O)CCNCc1coc(-c2ccc3ncnc(Nc4ccc(OCc5ccccc5)cc4)c3c2)c1	11.4%	3.61%	8.56%	3.96%	6.66%	5.03%	29.9%	9.58%	9.58%	2.22%
O=S(=O)(CCNCc1ccc(-c2ccc3ncnc(Nc4ccc(OCc5cccc(F)c5)c(Cl)c4)c3c2)o1)c1ccccc1	5.42%	6.84%	7.64%	3.9%	4.05%	3.42%	7.37%	-0.44%	6.95%	6.83%
COc1cc(N2CCN(C(C)C)CC2)ccc1Nc1nc(Nc2ccc(F)cc2C(N)=O)c2cc[nH]c2n1	96%	2.75%	2.96%	1.54%	1.29%	4.46%	8.43%	7.18%	0.66%	1.72%
COc1ccc(-c2nn3ncccc3c2-c2ccnc(Nc3ccc4c(c3)OCCO4)n2)cc1	23.5%	13.8%	60.4%	9.96%	55.4%	-0.06%	12.9%	-1.3%	8.57%	-0.81%
Cc1ccc(O)cc1Nc1ccnc2cc(-c3ccccn3)ccc12	49.7%	72.8%	94.3%	65.2%	91.9%	1.35%	4.24%	11.7%	5.41%	3.21%
CCNC(=O)O[C@H]1CN[C@H](C#Cc2cc3ncnc(Nc4ccc(OCc5cccc(F)c5)c(Cl)c4)c3s2)C1	2.99%	5.67%	3.68%	2.23%	1.7%	0.26%	7.09%	3.78%	1.15%	2.4%
Fc1ccc(-c2nn3ncccc3c2-c2ccnc(Nc3ccc4c(c3)OCCO4)n2)cc1	5.5%	32.5%	78.8%	26%	72.7%	5.86%	31.5%	4.89%	10.7%	3.02%
CCc1nn2ncccc2c1-c1ccnc(NC2CC2)n1	3.47%	2.13%	2.84%	2.22%	3.39%	3.92%	4.58%	6.93%	4.86%	1.52%
NS(=O)(=O)c1ccc(Nc2ncc(-c3ccccc3)o2)cc1	6.46%	5.4%	12.4%	2.72%	9.48%	2.4%	5.27%	1.7%	-0.71%	3.44%
c1ccc(-c2nc3n(c2-c2ccc4c(c2)OCO4)CCC3)nc1	0.36%	1.78%	2.26%	0.94%	0.92%	1.83%	0.66%	2.27%	-1.42%	0.55%
[O-][S+]1CCN(Cc2ccc(-c3ccc4ncnc(Nc5ccc(OCc6cccc(F)c6)c(Cl)c5)c4c3)o2)CC1	7.31%	6.15%	8.63%	5.42%	7.66%	2.54%	31%	11.9%	10.6%	3.52%
Cc1ccc2c(-c3ccnc(Nc4ccccc4)n3)c(-c3ccc(F)cc3)nn2n1	2.78%	10.8%	50.1%	8.55%	44.4%	3.07%	23.9%	1.64%	8.18%	3.5%
Fc1ccc(-c2cc(-c3c[nH]nc3-c3ccccn3)ccn2)cc1	5.88%	6.32%	8.49%	5.14%	7.44%	1.96%	2%	6.72%	8.44%	2.06%
COC(=O)Nc1nc2ccc(Oc3ccc(NC(=O)Nc4cccc(Cl)c4)cc3)cc2[nH]1	1.17%	5.13%	13.5%	4.25%	11.1%	2.64%	2.51%	9.7%	12.3%	10.2%
CCN1CCC(CC(=O)Nc2n[nH]c3nnc(-c4cccc(F)c4F)cc23)CC1	1.45%	3.32%	3.55%	2.16%	2.2%	-1.66%	-0.36%	4.54%	9.2%	1.85%
COc1ccc(-c2cc3c(N)ncnc3o2)cc1	0.01%	-0.81%	3.66%	1.13%	3.28%	0.56%	2.01%	-2.37%	0.32%	-1.04%
CCn1cc(-c2ccnc3[nH]ccc23)c(-c2cccc(NC(=O)Nc3ccc(OCc4ccccc4)cc3)c2)n1	-0.91%	5.25%	19.4%	2.62%	13.6%	0.66%	8.39%	9.54%	46.4%	-1.52%
